Experimental data taken from the supplement of paper PMC3414501.
Where a name gives a salt, the structure may show the parent alone.

Tests used:
[1] = system: S. cerevisiae SK1 pCDA2-eGFP (USY613), sporulating; assay: CDA2-GFP sporulation assay sensitivity score (z-score vs DMSO controls); higher = stronger inhibition of sporulation, active = hit call of the paper;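 also: active if sensitivity score above 5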
[2] = system: S. cerevisiae NKY1551 his4x/his4B, sporulating; assay: HIS4 meiotic recombination assay sensitivity score (z-score vs DMSO controls); higher = stronger inhibition of sporulation/recombination, active = hit call of the paper;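 also: active if sensitivity score above 5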
[3] = system: S. cerevisiae AD1-9 (efflux-pump deficient), vegetative growth in YPD; assay: growth sensitivity score (doubling time z-score vs DMSO controls); higher = slower growth, strongly negative scores also mark growth inhibition (complete suppression), active = hit call of the paper
Procedure, shortened: (§1)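 Saccharomyces cerevisiae strains BY4741 and AD1-9 were seeded in rich medium in microtiter plates at an OD600 of 0.065. Compounds were added at a 1:100 dilution of DMSO stock. Optical density was read every 15 min for 24 hours on a Tecan GENios reader. Average doubling time was the time taken to reach a set generation point divided by generation number, and the growth sensitivity score was (compound mean − DMSO-control mean)/DMSO-control SD, using eight DMSO controls per experiment.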

[4] = system: S. cerevisiae BY4741 (wild-type), vegetative growth in YPD; assay: as above
Procedure, shortened: as §1

Row | SMILES | CDA2-GFP sporulation assay sensitivity score [1] | HIS4 meiotic recombination assay sensitivity score [2] | growth sensitivity score [3] | growth sensitivity score [4]
1 | CC(=O)O[C@H]1C[C@@H]2CC[C@@H]3[C@H](CC[C@@]4(C)[C@H]3C[C@H]([N+]3(C)CCCCC3)[C@@H]4OC(C)=O)[C@@]2(C)C[C@@H]1N1CCCCC1 [Vecuronium bromide] (stock concentration (mM, diluted 1:100): 10) | 1.32 (inactive) | -1.64 (inactive) | -5.36 | 0.21 (inactive)
2 | O=[N+]([O-])c1cccc2cn[nH]c12 [7-Nitroindazole] (stock concentration (mM, diluted 1:100): 10) | 2.93 (inactive) | -1.75 (inactive) | -1.05 (inactive) | 0.06 (inactive)
3 | CCc1ccc(CCOc2ccc(CC3SC(=O)NC3=O)cc2)nc1 (configuration not stated) [Pioglitazone hydrochloride] (stock concentration (mM, diluted 1:100): 9.1) | 2.87 (inactive) | 0.36 (inactive) | -1.03 (inactive) | -0.08 (inactive)
4 | COc1ccc2c(c1)c(CC(=O)O)c(C)n2C(=O)c1ccc(Cl)cc1 [Indomethacin] (stock concentration (mM, diluted 1:100): 10.5) | 0.38 (inactive) | 0.4 (inactive) | 0.93 (inactive) | 0.62 (inactive)
5 | Nc1ccn([C@@H]2O[C@H](CO)[C@@H](O)[C@@H]2O)c(=O)n1 [Cytarabine] (stock concentration (mM, diluted 1:100): 10) | -0.45 (inactive) | -0.49 (inactive) | -2.83 | -0.01 (inactive)
6 | NC(=O)c1cccnc1 [Nicotinamide] (stock concentration (mM, diluted 1:100): 10) | 4.17 (inactive) | 0.03 (inactive) | -0.97 (inactive) | -0.49 (inactive)
7 | O=C1c2c(O)cc(O)cc2OC(c2ccc(O)c(O)c2)C1O (configuration not stated) [Taxifolin] (stock concentration (mM, diluted 1:100): 10) | -0.07 (inactive) | -0.97 (inactive) | -0.46 (inactive) | -0.85 (inactive)
8 | CCOc1cc(N)c(Cl)cc1C(=O)NCC1CN(Cc2ccc(F)cc2)CCO1 (configuration not stated) [Mosapride citrate] (stock concentration (mM, diluted 1:100): 6.9) | 1.67 (inactive) | -0.43 (inactive) | 17.2 (active) | 3.25 (active)
9 | CN(C)CCOc1ccc(/C(=C(/CCCl)c2ccccc2)c2ccccc2)cc1 [Toremifene citrate] (stock concentration (mM, diluted 1:100): 10) |  | 3.57 (inactive) |  | 
10 | C[C@H](N[C@@H](CCc1ccccc1)C(=O)O)C(=O)N1CCC[C@H]1C(=O)O [Enalaprilat] (stock concentration (mM, diluted 1:100): 10) | 1.04 (inactive) | -0.11 (inactive) | -0.82 (inactive) | 0.34 (inactive)
11 | C[C@@H](c1ncncc1F)[C@](O)(Cn1cncn1)c1ccc(F)cc1F [Voriconazole] (stock concentration (mM, diluted 1:100): 9.9) | -0.46 (inactive) | 0.14 (inactive) | 20.3 (active) | 43.3 (active)
12 | CC(C)(C)NCC(O)c1ccc(O)c(CO)c1 (configuration not stated) [Salbutamol sulfate] (stock concentration (mM, diluted 1:100): 9.7) | -0.05 (inactive) | -0.65 (inactive) | -1.51 (inactive) | -0.62 (inactive)
13 | CC(C)C[C@H](NC(=O)[C@@H](O)[C@H](N)Cc1ccccc1)C(=O)O [Bestatin] (stock concentration (mM, diluted 1:100): 10) | -0.06 (inactive) | -1.06 (inactive) | -1.24 (inactive) | -1.14 (inactive)
14 | O=C1[C@H]2CCCC[C@H]2C(=O)N1CCCCN1CCN(c2nsc3ccccc23)CC1 [Perospirone hydrochloride] (stock concentration (mM, diluted 1:100): 9.4) | 2.69 (inactive) | -2.62 (inactive) | 2.19 (active) | 3.13 (active)
15 | C[C@H]1[C@H](OC(=O)CCC(=O)O)O[C@@H]2O[C@@]3(C)CC[C@H]4[C@H](C)CC[C@@H]1[C@@]24OO3 [Artesunate] (stock concentration (mM, diluted 1:100): 10) | 0.74 (inactive) | 0.08 (inactive) | 23.2 (active) | 2.81 (active)
